Inconclusive results are not listed. Active and inactive are the calls of the source. The call rests on the fitted dose curve; in most records, active means well fitted curve in the direction sought with a large enough effect; inconclusive means small, poorly fitted or top-dose-only effect, or another doubt; inactive means no such curve, though single readings can be large; an effect the other way counts as inactive or inconclusive.
Legend:
MCC-13 = assay: qHTS assay to identify novel small-molecules to repurpose for Merkel cell carcinoma treatment (AID 1296009); conditions: MCC and control cell lines, CellTiter-Glo viability, 72 h; series mostly up to 46 µM; further: nearly all actives have a fitted effect of over 60% in size; further: potency means the concentration at half of the fitted maximal effect
How it was run: (§1)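 72 hr, 37 degree celsius; NPC 8-pt / MIPE 11-pt dose response; compound pinned in DMSO; CellTiter-Glo, 10 min RT, luminescence; normalized to no-cell and DMSO controls.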

MCC-26 = assay: as above; conditions: MCC and control cell lines, CellTiter-Glo viability, 72 h; series mostly up to 46 µM
How it was run: as §1

MKL-2 = assay: as above; conditions: MCC and control cell lines, CellTiter-Glo viability, 72 h; series mostly up to 46 µM
How it was run: as §1

UISO = assay: as above; conditions: MCC and control cell lines, CellTiter-Glo viability, 72 h; series mostly up to 46 µM
How it was run: as §1

WaGa = assay: as above; conditions: MCC and control cell lines, CellTiter-Glo viability, 72 h; series mostly up to 46 µM
How it was run: as §1

CASKI = assay: Primary qHTS to identify gynecologic anti-cancer compounds using libraries of approved drugs and bioactive compounds (AID 1345084); conditions: Gynecologic cancer cell panel viability, ATPlite luminescence, 48 h; series mostly up to 57.5 µM; further: nearly all actives have a fitted effect of over 55% in size; further: potency means the concentration at half of the fitted maximal effect
How it was run: (§2)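 Five-concentration response, 48 h; readout is ATP-driven luciferase luminescence.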

Es-2 = assay: as above; conditions: Gynecologic cancer cell panel viability, ATPlite luminescence, 48 h; series mostly up to 57.5 µM
How it was run: as §2

HeLa = assay: as above; conditions: Gynecologic cancer cell panel viability, ATPlite luminescence, 48 h; series mostly up to 57.5 µM
How it was run: as §2

Hek293T = assay: as above; conditions: Gynecologic cancer cell panel viability, ATPlite luminescence, 48 h, control line for the selectivity index; series mostly up to 57.5 µM
How it was run: as §2

OV90 = assay: as above; conditions: Gynecologic cancer cell panel viability, ATPlite luminescence, 48 h; series mostly up to 57.5 µM
How it was run: as §2

Tov-21-G = assay: as above; conditions: Gynecologic cancer cell panel viability, ATPlite luminescence, 48 h; series mostly up to 57.5 µM
How it was run: as §2

MKL-1 = assay: qHTS assay to identify novel small-molecules to repurpose for Merkel cell carcinoma treatment (AID 1296009); conditions: MCC and control cell lines, CellTiter-Glo viability, 72 h; series mostly up to 46 µM; further: nearly all actives have a fitted effect of over 60% in size; further: potency means the concentration at half of the fitted maximal effect
How it was run: as §1

NIH3T3 = assay: as above; conditions: MCC and control cell lines, CellTiter-Glo viability, 72 h; at 44.8 µM (top of the series) unless noted
How it was run: as §1

C33A = assay: Primary qHTS to identify gynecologic anti-cancer compounds using libraries of approved drugs and bioactive compounds (AID 1345084); conditions: Gynecologic cancer cell panel viability, ATPlite luminescence, 48 h; series mostly up to 57.5 µM; further: nearly all actives have a fitted effect of over 55% in size; further: potency means the concentration at half of the fitted maximal effect
How it was run: as §2

JEG-3 = assay: as above; conditions: Gynecologic cancer cell panel viability, ATPlite luminescence, 48 h; series mostly up to 57.5 µM
How it was run: as §2

PA-1 = assay: as above; conditions: Gynecologic cancer cell panel viability, ATPlite luminescence, 48 h; series mostly up to 57.5 µM
How it was run: as §2

Tov112D = assay: as above; conditions: Gynecologic cancer cell panel viability, ATPlite luminescence, 48 h; series mostly up to 57.5 µM
How it was run: as §2

SKOV3 = assay: as above; conditions: Gynecologic cancer cell panel viability, ATPlite luminescence, 48 h; series mostly up to 57.5 µM
How it was run: as §2

[1] = Drug repurposing screens with cells derived from glioblastoma tumor samples (AID 1345199); conditions: GBM patient neurospheres viability, ATP luminescence, 48 h; Potency: tumour line A; series mostly up to 46.1 µM; further: nearly all actives have a fitted effect of over 40% in size
How it was run: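 Four patient lines of CD133+ GBM neurospheres were screened at several concentrations; hits were retested in those lines plus three slower-growing GBM lines, using 48-hour treatment and ATP-based viability.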

Measured: Potency

CC(=O)SCC(Cc1ccccc1)C(=O)NCC(=O)OCc1ccccc1 (configuration not stated)
inactive: MCC-13 | MCC-26
active: MKL-2 0.209 µM | UISO 14.8 µM

Cn1cc(-c2cnn3c(N)c(Br)c([C@H]4CCCNC4)nc23)cn1
active: MKL-2 1.32 µM | WaGa 1.32 µM
inactive: MCC-13 | MCC-26

CC(N[C@H]1CCCC[C@H]1NC(=O)c1ccc(Cl)cc1)c1cccc2ccccc12 (some centres not stated)
active: MKL-2 0.418 µM
inactive: MCC-13 | MCC-26 | UISO

CC(C)C[C@H](NC(=O)[C@@H](NC(=O)c1cccc(-c2ccccc2)n1)[C@@H](C)O)B(O)O
active: MCC-13 0.264 µM | MCC-26 0.148 µM | MKL-2 0.0418 µM | WaGa 0.0833 µM | CASKI 0.112 µM | Es-2 0.251 µM | HeLa 0.631 µM | Hek293T 0.316 µM | OV90 0.316 µM | Tov-21-G 0.112 µM

C[C@@H]1[C@H](C)CC[C@]2(C(=O)O)CC[C@]3(C)C(=CC[C@@H]4[C@@]5(C)C[C@@H](O)[C@H](O)[C@@](C)(CO)[C@H]5CC[C@]43C)[C@@H]12
inactive: MCC-13 | MKL-1 | MKL-2 | NIH3T3 | UISO | WaGa

O=C(O)C[C@H](O)C[C@H](O)C=Cc1c(C2CC2)nc2ccccc2c1-c1ccc(F)cc1
active: MCC-13 5.9 µM | MKL-1 5.9 µM | MKL-2 3.32 µM | UISO 2.35 µM | WaGa 7.43 µM

Cn1cc(CNCC2CCN(c3ncc(C(=O)NO)cn3)CC2)c2ccccc21
active: MCC-13 0.833 µM | MCC-26 0.59 µM | MKL-2 0.0332 µM | UISO 0.264 µM | WaGa 0.0296 µM

CCCCCCCCc1ccc(CCC(N)(CO)CO)cc1
inactive: MCC-13 | MCC-26 | WaGa

CC(C)c1cnn2c(NCc3ccccc3)cc(NCCCCCCN)nc12
inactive: MCC-13 | MCC-26 | UISO | WaGa

O=C(CCCCCCC(=O)Nc1cccnc1)NO
active: MCC-13 26.4 µM | MKL-1 7.43 µM | MKL-2 1.87 µM | UISO 13.2 µM | WaGa 2.35 µM

NS(=O)(=O)OC[C@@H]1C[C@@H](n2ccc3c(N[C@H]4CCc5ccccc54)ncnc32)C[C@H]1O
active: MCC-13 5.9 µM | MCC-26 2.09 µM | UISO 1.18 µM | WaGa 1.48 µM

CC(C)NC[C@@H](C(=O)N1CCN(c2ncnc3c2[C@H](C)C[C@H]3O)CC1)c1ccc(Cl)cc1
inactive: MCC-13 | MCC-26
active: MKL-2 1.66 µM | WaGa 2.09 µM

CCCCOc1ccc(C(=O)Nc2ccc(F)cc2F)cc1
not listed: MCC-26 | Hek293T | SKOV3 | [1]
inactive: all other assays above

N#CC(=Cc1ccc(O)c(O)c1)C(=O)NCc1ccccc1
inactive: MCC-13 | MCC-26 | MKL-2

O=C1CSC(=O)N1C(CCc1ccncc1)COc1ccc(-c2cccc([N+](=O)[O-])c2)cc1 (configuration not stated)
active: MKL-2 18.7 µM | UISO 13.2 µM | WaGa 16.6 µM
inactive: MCC-13

CC(=O)O[C@H]1C[C@@H]2CC[C@H]3[C@H]4C[C@H]([N+]5(C)CCCCC5)[C@@H](OC(C)=O)[C@@]4(C)CC[C@@H]3[C@@]2(C)C[C@H]1[N+]1(C)CCCCC1
inactive: MCC-13 | MKL-1 | MKL-2 | UISO | WaGa

CC(=O)N[C@H]1[C@@H]([C@H](O)[C@H](O)CO)OC(C(=O)O)=C[C@@H]1N=C(N)N
inactive: MCC-13 | MKL-1 | MKL-2 | UISO | WaGa

C#C[C@]1(O)CC[C@@H]2[C@@H]3CCC4=CC(=O)CC[C@@H]4[C@H]3CC[C@@]21CC
inactive: MCC-13 | MKL-1 | MKL-2 | UISO | WaGa

O=C(C=Cc1ccc(CN(CCO)CCc2c[nH]c3ccccc23)cc1)NO
active: MCC-13 1.66 µM | MKL-1 0.418 µM | MKL-2 0.105 µM | UISO 1.18 µM | WaGa 0.105 µM

C[N+]1(C)[C@@H]2C[C@@H](OC(=O)C(O)(c3cccs3)c3cccs3)C[C@H]1[C@@H]1O[C@@H]12
not listed: MCC-26 | NIH3T3 | [1]
inactive: all other assays above

COC1=C(OC)C(=O)C(CC=C(C)CCC=C(C)CCC=C(C)CCC=C(C)CCC=C(C)CCC=C(C)CCC=C(C)CCC=C(C)CCC=C(C)CCC=C(C)C)=C(C)C1=O
inactive: MCC-13 | MKL-1 | MKL-2 | UISO | WaGa | [1]
